From PubChem BioAssay
HCV inh: blocks hepatitis C virus; Huh7.5.1 HCVcc-Cre infection, luciferase reporter, 44 h; Potency, µM (top dose mostly 41.8 µM), for the others: top-dose activity change, negative = inhibition, hits mostly inhibitors; 3.4% of 340,000 active; further: potency means the concentration at half of the fitted maximal effect
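HCVcc-Cre virus at an moi near 0.5 was added right after compound to cells cultured 4 h from seeding (1,000 cells/well). Luciferase activity was determined 44 h later, 15 min after substrate addition at RT.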
Giardia FBPA inh: blocks Giardia fructose-bisphosphate aldolase activity | A8B2U2 | purified Giardia FBPA | Potency, µM (doses to about 59.6 µM), for the others: top-dose activity, negative = inhibition, actives largely listed as inhibitors | 0.71% of 290,000 active | AID 2451; further: potency means the concentration at half of the fitted maximal effect; nearly all actives have a fitted effect of over 55% in size
Target sequence (A8B2U2 whole entry, looked up): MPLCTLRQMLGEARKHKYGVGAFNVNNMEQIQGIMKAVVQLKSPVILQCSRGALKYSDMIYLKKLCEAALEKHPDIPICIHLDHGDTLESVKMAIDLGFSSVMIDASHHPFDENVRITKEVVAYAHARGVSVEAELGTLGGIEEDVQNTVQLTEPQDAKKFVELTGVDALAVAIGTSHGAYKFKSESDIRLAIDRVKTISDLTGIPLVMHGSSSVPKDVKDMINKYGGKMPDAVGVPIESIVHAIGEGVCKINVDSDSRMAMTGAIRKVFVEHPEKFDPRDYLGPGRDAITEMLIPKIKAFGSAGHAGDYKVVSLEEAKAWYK
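Giardia FBPA (40 nM reagent) was preincubated 10 min at RT with compound (up to 57.5 uM final), then substrate plus GAPDH/TPI/NAD/arsenate coupling system with diaphorase/resazurin was added; resorufin fluorescence (525/598 nm) was read after 20 min.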
HCMV inh: inhibitors of human cytomegalovirus; HFF cells, HCMV-luciferase reporter, 72 h; stronger effect = lower value; activity change, negative = inhibition, % at 57.5 µM; 4.5% of 410,000 active; AID 1259415; in the data active means activity change below about -60%; inconclusive means no clear call, values can overlap the other calls; inactive means above about -39%
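HFF cells seeded 16 h at 37C, treated with compounds, infected with luciferase-reporter HCMV at MOI 1 PFU/cell; luciferase read at 72 h post infection, normalized to buffer-only and Salinomycin controls.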
VACV mCherry inh: vaccinia inhibition (mCherry reporter); Vaccinia virus mCherry reporter infection, fluorescence; Potency, µM (titrated, usually from 36.5 µM), inactives show at the highest dose activity change, negative = inhibition, hits mostly inhibitors; AID 720579; 0.63% of 310,000 active; calls by dose curve; tested in A549 cells; further: potency means the concentration at half of the fitted maximal effect; nearly all actives have a fitted effect of over 35% in size
VACV Venus inh: inhibitors of vaccinia virus (Venus reporter). 0.46% of 330,000 active. Vaccinia virus Venus reporter expression, fluorescence. AID 720580. Potency, µM (titrated, usually from 36.5 µM), inactives show top-dose activity change, negative = inhibition, usual class: inhibitors; calls by dose curve; tested in A549 cells; further: potency means the concentration at half of the fitted maximal effect; nearly all actives have a fitted effect of over 30% in size
FMDV inh: antivirals against foot and mouth disease virus | 1.2% of 410,000 active | Potency, µM (doses to about 57.9 µM), without a hit: at the top dose activity change, negative = inhibition, actives largely listed as inhibitors | FMDV antiviral cell-based qHTS | AID 1159524; calls by dose curve; tested in HEK293T cells; further: read-out not given here; potency means the concentration at half of the fitted maximal effect; nearly all actives have a fitted effect of over 45% in size
An asterisk follows results filed as active; i = inactive; ? = inconclusive; . = no result shown; [ ] = remark or other dose. A selection: hits, their analogues and other compounds. The true share with any hit is near 7.5%. Unless noted, the call rests on the fitted dose curve; in most records, active means well fitted curve in the direction sought with a large enough effect; inconclusive means small, poorly fitted or top-dose-only effect, or another doubt; inactive means no such curve, though single readings can be large; an effect the other way counts as inactive or inconclusive. On the % scale 0 is the no-effect control and ±100 the full control effect.

SMILES	HCV inh	Giardia FBPA inh	HCMV inh	VACV mCherry inh	VACV Venus inh	FMDV inh
CC(=NNc1nc2ccccc2s1)c1ncccn1	?	.	-97*	1µM*	19%	-16%
CN(C(=O)C1CCCC1)C1CCS(=O)(=O)C1 (stereo not given)	8%	.	.	i	-3%	-24%
O=C(NCC1COc2ccccc2O1)c1ccc(F)c(S(=O)(=O)N2CCOCC2)c1 (stereo not given)	-2%	.	-13	-21%	-13%	-7%
CCCc1nn(C)c(C(=O)Nc2ccccc2)c1Cl	-27%	10%	-15	i	-10%	?
COc1ccc(/C=N/NC(=O)c2ccc[nH]2)cc1	1%	5%	55	.	.	51%
O=c1ccc2c(o1)/C(=C/C=C(Cl)Cl)CCC2	16µM*	?	-7	10µM*	?	-27%
CCN(C(=O)COC(=O)c1cc(-c2ccc(C)o2)nc2ccccc12)C1CCS(=O)(=O)C1 (stereo not given)	-28%	-19%	-5	?	-9%	16%
COc1ccc2c(c1)CCc1c(C(=O)Nc3c(C)nn(Cc4c(Cl)cccc4Cl)c3C)noc1-2	.	.	-92*	-15%	-14%	-14%
COc1ccc(CNC(=O)c2cn(Cc3ccc(OC(C)=O)cc3)c(=O)s2)cc1	.	.	7	i	-8%	-8%
COc1ccc(-c2csc(NC(C)c3nc4cc(Cl)c(N5CCCCC5)cc4n3CCCO)n2)cc1 (stereo not given)	?	.	0	8.9µM*	?	-24%
Cc1noc(/C=C/c2ccccc2F)c1S(=O)(=O)N1CCC(C(=O)N(C)Cc2ccco2)CC1	.	.	61	-1%[7.34 µM]	-9%[7.34 µM]	-9%
CCN(CC)CCCNC(=O)c1nn(-c2ccc(OC)c(Cl)c2)c(=O)c2c1c1ccccc1n2C	.	.	19	12%	-11%	-3%
CCN(C(=O)COC(=O)c1c(-c2ccccc2)noc1C)C1CCS(=O)(=O)C1 (stereo not given)	-4%	16%	5	i	-9%	7%
C=C(C)COc1ccc(-c2[nH]ncc2-c2ccccc2OC)c(O)c1	?	-20%	-21	-23%	?	-30%
CCn1c2ccccc2c2cc(/C=C3\C=Cc4ccccc43)ccc21	.	.	.	37%	-7%	.
CN1/C(=C/C(=O)CSc2ccccc2C(=O)O)C(C)(C)c2ccccc21	12%	23%	20	.	.	0%
CCn1c(SCC(=O)N2CCCCCC2)nc2ccccc2c1=O	-16%	0%	-28	-17%	-13%	3%
Cc1cccc(NC(=O)c2ncn3c2C(=O)N(C)CC3)c1	.	.	-10	-29%	-8%	-6%
O=C1NC(=O)N(Cc2ccco2)C(=O)/C1=C/c1ccc(-c2cccc([N+](=O)[O-])c2)o1	6%	-6%	.	.	.	32µM*
COC(=O)c1ccc(C2NC(c3ccc4c(c3)OCO4)=CC(c3ccccc3O)N2)cc1 (stereo not given)	.	.	.	-26%	-18%	.
COc1ccc(CNC(=O)N2CCN(S(=O)(=O)c3ccc(C)cc3C)CC2)cc1	?	16%	29	-23%	-23%	-6%
CCOc1cccc2sc(N(CCN(C)C)C(=O)/C=C/c3cccs3)nc12	32µM*	.	.	-27%	-29%	?
C=C(C)COc1ccc(-c2[nH]ncc2-c2ccc(Br)cc2)c(O)c1	?	0%	-94*	?	?	-18%
Cc1cc(=O)oc2cc(OCC(=O)NC3CCCCC3)c(Cl)cc12	6%	.	-8	-9%	0%	11%
CC/C=C\C/C=C\C/C=C\C/C=C\C/C=C\CCC(=O)O[C@H](COCCCCCCCCCCCCCCCC)COP(=O)([O-])OCC[N+](C)(C)C	.	2%	.	.	.	.
SMILES	HCV inh	Giardia FBPA inh	HCMV inh	VACV mCherry inh	VACV Venus inh	FMDV inh
CCNC(=O)N[C@H]1CC[C@@]23CCCN2C(=O)CCC[C@H]3C1Cc1ccccc1 (stereo not given in full)	.	.	-6	.	.	.
CNC(=S)N/N=C(\C)c1ccc(N2CCOCC2)cc1	-15%	?	-99*	.	.	37%
CN(C)S(=O)(=O)c1ccc(C(=O)Nc2nc(-c3cccs3)cs2)cc1	10µM*	1%	-81*	13%	-20%	?
CC[n+]1ccnc2ccccc21	.	.	.	18µM*	13µM*	.
COc1ccc(-c2[nH]ncc2N=Nc2ccccc2)cc1	?	-1%	?	?	?	-22%
COc1ccc(S(=O)(=O)Nc2cc3c4c(c2)CCN4C(=O)CC3)cc1C	-3%	.	33	-14%	-8%	25%
COc1ccc(Cn2c(-c3ccc(C)cc3)c[n+]3ccccc23)cc1	?	8%	-97*	i	-7%	?
Cc1ccc(S(=O)(=O)c2nc(S(=O)(=O)c3ccc(C)cc3)c(N3CCN(CCO)CC3)s2)cc1	?	.	-107*	.	.	6%
Cc1ccc(C(=O)CSc2nc3ccccc3o2)cc1	-26%	-1%	-61*	-21%	-13%	.
Cc1ccc(O)c(NC(=O)C2=CC(c3ccco3)=NS(=O)(=O)N2C)c1	5%	-7%	7	-6%	-9%	-16%
CN1/C(=C\P(=O)(N(C)C)N(C)C)C(C)(C)c2ccccc21	4%	-16%	-93*	41%	144%	?
CC(O)(COc1ccccc1)c1ccc2c(c1)CN(Cc1cccc3ncccc13)CCO2 (stereo not given)	.	.	.	-19%	-4%	-24%
O=C(CSc1nnc(-c2cccs2)o1)Nc1cccc(S(=O)(=O)N2CCCCC2)c1	1%	0%	9	-8%	-8%	-8%
O=C(Nc1cc(C(F)(F)F)ccc1N1CCOCC1)C1=NN(c2ccccc2)C(=O)CC1	9%	.	?	.	.	?
O=C1N(Cc2ccccc2Cl)c2ccccc2C1(O)c1c[nH]c2ccccc12 (stereo not given)	.	.	-94*	-4%	-6%	-21%
CC(C)(C)c1ccc(C2CC2C(=O)N/N=C\c2ccc[nH]2)cc1 (stereo not given)	0.56µM*	-12%	-100*	?	4µM*	-19%
O=C(O)c1ccc(-c2c3nc(c(-c4ccc(C(=O)O)cc4)c4ccc([n-]4)c(-c4ccc(C(=O)O)cc4)c4nc(c(-c5ccc(C(=O)O)cc5)c5ccc2[n-]5)C=C4)C=C3)cc1.[Mn+3]	.	-20%	.	.	.	.
CN(CC(=O)Nc1ccc(Cl)c(C(F)(F)F)c1)C(=O)c1ccc2c(c1)NC(=O)CS2	11%	.	20	.	.	?
Cc1cc(Cl)ccc1NC(=O)CCS(=O)(=O)c1ccc2c(c1)CC(C)N2C(=O)C1CC1 (stereo not given)	.	.	-65*	-11%	-17%	-25%
COc1ccc(CCn2c(=N)c(C(=O)NCC3CCCO3)cc3c(=O)n4ccccc4nc32)cc1OC (stereo not given)	-17%	.	-110*	.	.	-2%
COc1ccccc1Nc1nn2c(=O)c3ccc(C(=O)NCCC4=CCCCC4)cc3nc2s1	.	.	-106*	8.9µM*	7.9µM*	?
COc1ccc(NC(=O)C2CCN(c3nc(C)nc4c3CCC4)CC2)cc1	3.5µM*	1%	-70*	?	?	?
COc1ccccc1NC(=O)COC(=O)c1cc([N+](=O)[O-])ccc1N1CCCC1	13µM*	.	-30	.	.	?
Cc1cccc(-n2ncc3c(NCc4cccnc4)ncnc32)c1	-29%	0%	132	-12%	?	21%
CCC(CC)C(=O)Nc1cccc(C(=O)Nc2ccc(S(=O)(=O)Nc3ccc(C)cc3)cc2)c1	16µM*	0%	-97*	.	.	?
CN(C(=O)c1cccc(NC(=O)Cc2ccc(NC(=O)C3CCCN(C(=O)CCc4ccccc4)C3)cc2)c1)C1CCCCC1 (stereo not given)	3.2µM*	.	-75*	13µM*	?	14µM*
